# In the supplement of paper PMC7411054:
# Structures can show the parent of a compound that is named as a salt.
# System: HepG2-TUBA1B-RELA
# Test: lowest phenotypically active concentration; higher = less potent
# Conditions: treatment time: 24 h
# Summary of the method: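 Fifteen gene-edited A549, HepG2 and WPMY1 reporter lines (BFP segmentation plus GFP and RFP/FusionRed markers) were treated at 0.3, 1, 3 or 9 µM for 24 h, four wells each, then imaged live. Live-cell features per well were normalised to DMSO control wells. Deviation required ≥3 of 4 wells beyond the 95th percentile of DMSO Euclidean distances, and reproducibility required median replicate Pearson correlation above the 95th percentile of non-replicates. Phenotypic activity needed both criteria.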
row,SMILES,lowest phenotypically active concentration [µM]
1,CC/C(=C(\CC)c1ccc(O)c(CN(CC)CC)c1)c1ccc(O)c(CN(CC)CC)c1,1
2,CNCCC(Oc1ccc(C(F)(F)F)cc1)c1ccccc1 (stereo not given) [fluoxetine],3
3,CC(C)COCC(CN(Cc1ccccc1)c1ccccc1)N1CCCC1 (stereo not given) [bepridil],9
4,O=C(NOCC1CC1)c1ccc(F)c(F)c1Nc1ccc(I)cc1Cl,≤ 0.3
5,COc1ccc(CCNCc2ccc(OCc3ccc(Cl)nc3)c(OC)c2)cc1OC [SBE 13 hydrochloride],9
6,O=C(O)Cc1cccc(OCCCN(Cc2cccc(C(F)(F)F)c2Cl)CC(c2ccccc2)c2ccccc2)c1 [GW 3965 hydrochloride],9
7,N#C/C(=C(/N)Sc1ccc(N)cc1)c1ccccc1C(F)(F)F,9
8,Cc1noc(C)c1Cn1cc(C#N)c2cc(Oc3ccc(NC(=O)[C@@H]4CCCN4)cc3)ccc21,9
9,CCCS(=O)(=O)Nc1ccc(F)c(C(=O)c2c[nH]c3ncc(Cl)cc23)c1F,9
10,C[C@H]1Oc2cc(cnc2N)-c2c(nn(C)c2C#N)CN(C)C(=O)c2ccc(F)cc21,≤ 0.3
11,CC(C)OC(=O)c1cc2c(OCC(O)CNC(C)(C)C)cccc2[nH]1 (stereo not given),9
12,COc1ccccc1OCCNCC(O)COc1cccc2[nH]c3ccccc3c12 (stereo not given) [Carvedilol],9
13,O=S(=O)(c1cccc2cnccc12)N1CCCNCC1 [fasudil],9
14,CSc1ccc2c(c1)N(CCC1CCCCN1C)c1ccccc1S2 (stereo not given) [thioridazine],9
15,CCCNCC(O)COc1ccccc1C(=O)CCc1ccccc1 (stereo not given) [propafenone],9
